From PubChem BioAssay (Tox21)
A number with no mark means an inactive call. Results filed as inconclusive are left out. Where a call stands in place of a potency, no number is given. Calls of active or inactive are those of the source. Unless noted, the call rests on the fitted dose curve; in most records, active means well fitted curve in the direction sought with a large enough effect in the repeat runs; inconclusive means weak or mixed curves; inactive means no such curve, though single readings can be large; an effect the other way counts as inactive or inconclusive.

Assays:
[1] = qHTS assay for small molecules that induce genotoxicity in human embryonic kidney cells expressing luciferase-tagged ATAD5 (AID 651632); further: nearly all actives have a fitted effect of over 15% in size; further: potency means the concentration at half of the fitted maximal effect
Procedure, shortened: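 HEK293T cells carrying luciferase-tagged ATAD5 were given compound or DMSO vehicle and incubated 16 hr at 37C, 5% CO2. Luciferase activity was read after 30 min at room temperature with Amplite; a rise signals genotoxic stress.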

[2] = qHTS assay for small molecule agonists of the p53 signaling pathway - cell viability (AID 651633; calls by dose curve;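 further: p53RE-bla HCT reporter cells with a stable beta-lactamase p53 reporter; series mostly up to about 83 µM; nearly all actives have a fitted effect of over 30% in size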)
Procedure, shortened: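 Viability counter-read: CellTiter-Glo luminescence (30 min, room temperature) in the same p53RE-bla plates. These plates had been exposed to compounds for 16 h at 37 C.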

[3] = qHTS assay for small molecules that induce genotoxicity in human embryonic kidney cells expressing luciferase-tagged ATAD5 - cell viability (AID 651634; calls by dose curve; further: nearly all actives have a fitted effect of over 25% in size)
Procedure, shortened: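 HEK293T cells carrying luciferase-tagged ATAD5, 2,000 cells/well, exposed to compound for 15.5 hr at 37C. Viability read as live-cell protease activity by CellTiter-Fluor fluorescence after 30 min at 37C.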

[4] = qHTS assay for small molecule disruptors of the mitochondrial membrane potential - cell viability (AID 720634; calls by dose curve;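 further: human HepG2 liver cancer cells; series mostly up to about 83 µM; nearly all actives have a fitted effect of over 20% in size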)
Procedure, shortened: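 HepG2 cells, 2,000 per well, attached overnight, then treated 1 hr at 37 C, 5% CO2. Viability read as ATP by CellTiter-Glo luminescence after 30 min at room temperature. Read in the same wells as the m-MPI membrane-potential dye assay.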

[5] = qHTS assay for small molecule disruptors of the mitochondrial membrane potential (AID 720635); further: potency means the concentration at half of the fitted maximal effect
Procedure, shortened: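 Mitochondrial membrane potential tracked with Mito-MPS dye, red aggregates (ex 540/em 590 nm) against green monomers (ex 490/em 535 nm). Compound treatment 1 hr at 37C, dye 30 min in HepG2.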

[6] = qHTS assay to test for compound auto fluorescence at 590 nm (red) in HepG2 cells (AID 720674)
Procedure, shortened: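 Red autofluorescence (Ex/Em 540/590 nm, Rose Bengal sodium equivalents) was measured in HepG2 cells, 2,000 per well in MEM plus 10% FBS, plated overnight at 37 C. Readings were taken 1 hr after adding 23 nL compound or DMSO, at 37 C and 5% CO2.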

[7] = qHTS assay to test for compound auto fluorescence at 535 nm (green) in HepG2 cells (AID 720675)
[8] = qHTS assay to test for compound auto fluorescence at 460 nm (blue) in HEK293 cells (AID 720678)
Procedure, shortened: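 Blue read-out at excitation 405 nm and emission 460 nm follows overnight compound exposure of HEK293 cells at 37C in 5% CO2. Activity is given as auto fluorescence equivalency to triamterene.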

[9] = qHTS assay to test for compound auto fluorescence at 590 nm (red) in HEK293 cells (AID 720679)
Procedure, shortened: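 Red channel, Ex/Em 540/590nm; signal expressed as equivalency to Rose Bengal sodium. HEK293, 2,000 cells/well, 10% dialyzed FBS; 23 nL compound pinned after 4-5 hr attachment; overnight 37C/5% CO2 before reading.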

[10] = qHTS assay to test for compound auto fluorescence at 535 nm (green) in HEK293 cells (AID 720680)
[11] = qHTS assay to test for compound auto fluorescence at 460 nm (blue) in HEK293 cell free culture (AID 720681)
Procedure, shortened: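 Blue fluorescence (Ex 405/Em 460 nm, triamterene-equivalent) was read immediately after pin transfer of compound or DMSO into medium (DMEM, 10% FBS) without cells.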

[12] = qHTS assay to test for compound auto fluorescence at 535 nm (green) in HEK293 cell free culture (AID 720682)
Procedure, shortened: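 Intrinsic compound fluorescence is measured in culture medium containing 10% FBS, with excitation at 485 nm and detection at 535 nm, referenced to fluorescein.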

[13] = qHTS assay to test for compound auto fluorescence at 590 nm (red) in HEK293 cell free culture (AID 720683)
Procedure, shortened: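 Red-channel autofluorescence of compounds in culture medium (DMEM, 10% FBS), no cells, measured at 540/590 nm. Rose Bengal sodium is the reference fluorophore for equivalence.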

[14] = qHTS assay to test for compound auto fluorescence at 590 nm (red) in HepG2 cell free culture (AID 720684)
Procedure, shortened: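 Steps: dispense MEM/10% FBS medium, no cells; pin compound or DMSO vehicle; read red channel, Ex/Em 540/590 nm. Output given as Rose Bengal sodium equivalents.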

[15] = qHTS assay to test for compound auto fluorescence at 460 nm (blue) in HepG2 cell free culture (AID 720685)
Procedure, shortened: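 Compound (23 nL) or DMSO pinned into cell-free MEM with 10% FBS; blue fluorescence read at 405/460 nm excitation/emission, expressed as auto-fluorescence equivalency to triamterene.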

[16] = qHTS assay to test for compound auto fluorescence at 535 nm (green) in HepG2 cell free culture (AID 720686)
[17] = qHTS assay to test for compound auto fluorescence at 460 nm (blue) in HepG2 cells (AID 720687)
Procedure, shortened: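 Blue-channel autofluorescence (Ex/Em 405/460 nm, triamterene-equivalent) was measured after 1 hr compound exposure at 37 C, 5% CO2. Cells were HepG2, plated overnight at 37 C in MEM plus 10% FBS.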

[18] = qHTS assay for small molecule agonists of the p53 signaling pathway (AID 651631; calls by dose curve; further: nearly all actives have a fitted effect of over 15% in size)
Procedure, shortened: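 Fluorescence intensity from cleaved LiveBLAzer B/G substrate (2 h, room temperature) served as the signal. Beforehand, HCT-116 reporter cells bearing p53 response elements were treated 16 h at 37 °C with DMSO-dissolved compounds.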

[19] = target: Glucocorticoid receptor (Homo sapiens) (UniProt P04150); assay: qHTS assay to identify small molecule agonists of the glucocorticoid receptor (GR) signaling pathway (AID 720691; active means well fitted activation curve with a large enough effect in the signal ratio in the repeat runs, not every such curve was filed as active; the % refers to the signal ratio)
Chain of Glucocorticoid receptor (Homo sapiens) (P04150 whole entry, looked up): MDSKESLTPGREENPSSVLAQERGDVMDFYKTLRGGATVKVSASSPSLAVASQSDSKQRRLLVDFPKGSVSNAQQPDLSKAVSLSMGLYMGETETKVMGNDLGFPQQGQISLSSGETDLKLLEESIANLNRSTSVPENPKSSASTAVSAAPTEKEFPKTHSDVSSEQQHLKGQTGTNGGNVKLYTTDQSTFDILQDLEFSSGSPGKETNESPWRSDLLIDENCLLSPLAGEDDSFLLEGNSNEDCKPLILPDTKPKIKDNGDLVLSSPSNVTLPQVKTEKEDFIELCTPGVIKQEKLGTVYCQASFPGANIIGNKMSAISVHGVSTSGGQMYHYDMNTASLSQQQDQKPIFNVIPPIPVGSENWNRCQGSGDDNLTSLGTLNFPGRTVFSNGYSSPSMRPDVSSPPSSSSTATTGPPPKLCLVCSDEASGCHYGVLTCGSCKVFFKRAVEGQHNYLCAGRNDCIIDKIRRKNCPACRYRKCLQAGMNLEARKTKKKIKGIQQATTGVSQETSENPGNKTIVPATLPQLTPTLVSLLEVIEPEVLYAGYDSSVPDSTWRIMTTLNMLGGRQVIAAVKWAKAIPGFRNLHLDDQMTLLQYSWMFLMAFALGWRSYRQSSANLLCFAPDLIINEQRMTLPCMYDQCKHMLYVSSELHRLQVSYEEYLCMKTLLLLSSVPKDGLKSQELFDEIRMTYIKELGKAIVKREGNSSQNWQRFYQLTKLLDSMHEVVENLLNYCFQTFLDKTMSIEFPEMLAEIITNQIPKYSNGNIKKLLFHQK
Procedure, shortened: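 GR-bla HeLa cells carrying a GRE-driven beta-lactamase reporter, exposed to compounds for 18 h at 37 C. Reporter activation read as fluorescence after 2 h with LiveBLAzer B/G FRET substrate at room temperature.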

[20] = target: Glucocorticoid receptor (Homo sapiens) (UniProt P04150); assay: qHTS assay to identify small molecule antagonists of the glucocorticoid receptor (GR) signaling pathway (AID 720692; active means well fitted inhibition curve with a large enough effect in the signal ratio in the repeat runs, not every such curve was filed as active; the % refers to the signal ratio)
Procedure, shortened: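 GR-bla HeLa cells carrying a GRE-driven beta-lactamase reporter received compound after 4 h plating, then dexamethasone (5 nM final). After 18 h at 37C, the FRET substrate was loaded for 2 h at room temperature and fluorescence read.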

Structure (SMILES)	Potency [1]	Potency [2]	Potency [3]	Potency [4]	Potency [5]	outcome [6]	outcome [7]	Potency [8]	outcome [9]	outcome [10]	Potency [11]	outcome [12]	outcome [13]	outcome [14]	Potency [15]	outcome [16]	Potency [17]	Potency [18]	Potency [19]	Potency [20]
CCCCOCC(C)OCC(C)O (configuration not stated)	inactive	inactive	inactive	inactive	inactive	inactive	inactive	inactive	inactive	inactive	inactive	inactive	inactive	inactive	inactive	inactive	inactive	–	–	–
CO	–	inactive	inactive	–	–	inactive	inactive	–	inactive	–	–	inactive	inactive	inactive	inactive	inactive	inactive	inactive	–	–
CN(C)N=Nc1ccccc1	inactive	inactive	–	inactive	–	inactive	inactive	inactive	inactive	inactive	inactive	inactive	inactive	inactive	inactive	inactive	inactive	inactive	–	–
CC(=O)O[C@H](CC(=O)[O-])C[N+](C)(C)C	inactive	inactive	inactive	–	–	inactive	inactive	–	inactive	inactive	inactive	inactive	inactive	inactive	inactive	inactive	inactive	inactive	inactive	inactive
C[N+](C)(C)CC[N+]1(C)Cc2c(Cl)c(Cl)c(Cl)c(Cl)c2C1	inactive	inactive	inactive	–	–	inactive	inactive	inactive	inactive	inactive	inactive	inactive	inactive	inactive	inactive	inactive	–	inactive	inactive	inactive
Cc1nc(-c2ccc(OCC(C)C)c(C#N)c2)sc1C(=O)O	0.15 µM (active)	inactive	inactive	–	–	inactive	inactive	inactive	inactive	inactive	inactive	inactive	inactive	inactive	inactive	inactive	–	inactive	inactive	–
CC1=CCC2C(C1)C2(C)C (configuration not stated)	inactive	inactive	inactive	inactive	48.6 µM (active)	inactive	inactive	inactive	inactive	inactive	inactive	inactive	inactive	inactive	inactive	inactive	inactive	–	inactive	inactive
CC1=CC(=O)CCC1	inactive	inactive	inactive	inactive	–	inactive	inactive	inactive	inactive	inactive	inactive	inactive	inactive	inactive	inactive	inactive	inactive	–	inactive	inactive
